Hit rate of the full screen: of about 310,000 compounds, about 14,000 (4.5%) showed an effect of 50% or more. The effect is printed as a negative number. The full list was thinned out, with strong results kept by preference.
target: human ether-à-go-go-related gene (hERG) potassium channel (human, UniProt Q12809); test: primary screen, population patch clamp on CHO cells stably expressing hERG; higher = less effect of the substance
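Further: peak tail current of the secondary pulse compared with the same well before compound.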

Chain of human ether-à-go-go-related gene (hERG) potassium channel (Q12809 whole entry, looked up): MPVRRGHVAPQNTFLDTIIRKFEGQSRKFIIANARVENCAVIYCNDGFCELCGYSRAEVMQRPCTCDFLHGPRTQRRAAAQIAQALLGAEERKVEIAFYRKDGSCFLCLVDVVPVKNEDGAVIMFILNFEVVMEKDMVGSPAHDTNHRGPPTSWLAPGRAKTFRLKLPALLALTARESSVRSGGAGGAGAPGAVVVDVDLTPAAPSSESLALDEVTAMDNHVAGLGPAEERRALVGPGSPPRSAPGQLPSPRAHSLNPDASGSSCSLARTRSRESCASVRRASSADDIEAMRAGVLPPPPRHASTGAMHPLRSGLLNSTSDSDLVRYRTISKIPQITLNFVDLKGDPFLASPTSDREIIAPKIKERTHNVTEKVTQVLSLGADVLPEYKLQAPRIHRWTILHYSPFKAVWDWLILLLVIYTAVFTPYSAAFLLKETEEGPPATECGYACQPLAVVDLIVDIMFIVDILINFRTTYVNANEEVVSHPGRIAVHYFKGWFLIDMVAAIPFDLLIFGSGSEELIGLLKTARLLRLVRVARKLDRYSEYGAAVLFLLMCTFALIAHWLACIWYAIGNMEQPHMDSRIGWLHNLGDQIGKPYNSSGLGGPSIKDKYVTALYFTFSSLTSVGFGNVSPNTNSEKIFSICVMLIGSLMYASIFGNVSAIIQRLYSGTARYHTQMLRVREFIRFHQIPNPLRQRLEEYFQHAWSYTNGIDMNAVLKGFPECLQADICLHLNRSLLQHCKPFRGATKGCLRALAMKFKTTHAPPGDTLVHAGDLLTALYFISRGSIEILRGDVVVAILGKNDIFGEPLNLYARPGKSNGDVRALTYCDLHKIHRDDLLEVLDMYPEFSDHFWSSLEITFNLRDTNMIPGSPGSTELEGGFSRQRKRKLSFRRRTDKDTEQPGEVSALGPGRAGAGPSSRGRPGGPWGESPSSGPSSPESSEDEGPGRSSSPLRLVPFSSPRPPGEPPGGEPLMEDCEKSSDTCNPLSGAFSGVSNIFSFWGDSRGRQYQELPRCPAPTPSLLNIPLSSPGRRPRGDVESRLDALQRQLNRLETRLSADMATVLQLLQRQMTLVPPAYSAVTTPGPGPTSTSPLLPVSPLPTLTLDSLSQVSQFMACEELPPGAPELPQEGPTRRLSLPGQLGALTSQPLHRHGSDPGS

| SMILES | hERG current change (%, negative = inhibition) at 10uM [%] |
| --- | --- |
| Cc1nn(-c2ccc(F)cc2)c(Cl)c1C(=O)OC(C)C(=O)N(C)C1CCCCC1 (stereo not shown) | -59 |
| Cn1c(=O)c2c(-c3ccccc3)n(CCCN3CCOCC3)cc2n(C)c1=O | 16.1 |
| COc1cccc(CN2CCN(Cc3cccc(Oc4ccccc4)c3)CC2)c1OC.O=C(O)C(=O)O | -21.7 |
| CCOC(=O)N1CCc2c(sc3[nH]c(=S)[nH]c(=S)c23)C1 | 13.4 |
| CCN1C(=O)[C@H]2[C@@H](c3ccc(SC4CCCCC4)c(OC)c3)N3CCCC[C@@]3(C(=O)OC)[C@H]2C1=O.O=C(O)C(F)(F)F | 13 |
| Cc1cc(C)c(S(=O)(=O)/N=C2/C=C(Sc3ncn[nH]3)C(=O)c3ccccc32)cc1C | 18.2 |
| Cc1ccc(-n2ncc3ccccc3c2=O)cc1Cl | -3.72 |
| CCn1c(SCC(=O)Nc2nc(C)cs2)nnc1-c1ccoc1C | -1.96 |
| O=C(CCC(=O)N1CCOc2ccccc21)NCCCN1CCN(Cc2ccccc2)CC1 | -79.8 |
| O=C(CSc1nc2ccccc2[nH]1)N1CCN(c2ccccc2)CC1 | -0.235 |
| CCc1nnc(NC(=O)CCC(=O)NC2CCCC2)s1 | -3.36 |
| CC1CN(C)C(C)CC1OC(=O)C(c1ccccc1)c1ccccc1 (stereo not shown) | -73.7 |
| Cn1nc(C(=O)Nc2nc3ccc(S(C)(=O)=O)cc3s2)ccc1=O | -20.7 |
| Cc1ccc(Nc2cccccc2=O)cc1 | -4.5 |
| CCCCCn1c(CN2CCN(CCO)CC2)nc2c1c(=O)n(C)c(=O)n2C | -17.9 |
| Clc1ccc(CNCc2cccs2)cc1Cl | 7.52 |
| CCOC(=O)n1c(=O)n(C)c2ccc(Br)cc21 | -7.75 |
| Cc1nc2ncnn2c(C)c1CCC(=O)N1CCN(c2ccccn2)CC1 | -33.3 |
| COCC(C)NCc1ccc(C)cc1C (stereo not shown) | -14.3 |
| CCN(Cc1ccccc1)CC(O)COC(c1ccc(OC)cc1)c1ccc(OC)cc1 (stereo not shown) | -75.1 |
| O=C(NCCS(=O)(=O)N1CCc2ccccc2C1)c1ccccc1 | -23 |
| CCC1(c2ccccc2)NC(=O)N(CC(=O)Nc2ccc3c(c2)OCO3)C1=O (stereo not shown) | -6.09 |
| O=C(CCN1C(=O)c2ccccc2S1(=O)=O)N1CCN(c2ccccc2F)CC1 | -5.02 |
| Cc1cc(C)nc(NC(=O)CCC2CCCC2)c1 | -4.11 |

| SMILES | hERG current change (%, negative = inhibition) at 10uM [%] |
| --- | --- |
| O=C(C1CCN(S(=O)(=O)c2ccc(Cl)cc2)CC1)N1CCCCCCC1 | -16.1 |
| CCCCNCCOCCSc1ccc(Cl)cc1.O=C(O)C(=O)O | -43.5 |
| CCN(CC)C(=O)CSc1nc2c(sc(=S)n2Cc2ccco2)c(=O)n1-c1ccccc1 | -29.4 |
| CCOc1ccc(/C=C2\SC(=S)N(CCC(=O)O)C2=O)cc1 | 3.03 |
| COc1ccc(C2(c3ccc(OC)cc3)NC(=O)N(CC(=O)Nc3ccc(OC)c(OC)c3)C2=O)cc1 | -2.49 |
| CCn1c(SCCC(=O)O)nnc1-c1cccnc1 | 4.65 |
| CCn1c(CSc2nc3ccccc3s2)nnc1SCC(=O)c1ccc(Cl)cc1 | 6.76 |
| CN1CCN(c2ccc([N+](=O)[O-])cc2C(=O)N2CCCCC2)CC1 | -7.66 |
| CC(C(=O)N1CCN(Cc2ccccc2)CC1)c1ccc([N+](=O)[O-])cc1 (stereo not shown) | -43.7 |
| O=c1c2ccccc2ncn1-c1ccccc1[N+](=O)[O-] | 11.9 |
| CCOC(=O)CC(=O)CSc1ncnc2c1oc1ccccc12 | 5.2 |
| O=C(Cn1[nH]c(=O)c2ccccc2c1=O)OCC(=O)N(Cc1ccccc1)Cc1ccccc1 | 4.4 |
| CC(C)(SC(=S)N1CCCCCC1)C(=O)O | 24.3 |
| COc1cccc(C2=CC(c3cccs3)n3nnnc3N2)c1 (stereo not shown) | 14.5 |
| Cc1cc(N2CCN(Cc3cn(C)nc3-c3ccccc3F)CC2)cc(C)n1 | -35 |
| O=C(CCn1c(=O)c2cccn2c2cccnc21)N1CCN(c2cccc(Cl)c2)CC1 | -58.8 |
| COc1ccc(-c2csc3nc(-c4ccccc4OC)oc(=O)c23)cc1 | 19.1 |
| Cl.OCCNc1nc(NCc2ccccc2)c2ccccc2n1 | -54.6 |
| CCC(C)C1(CC)C(=O)NC(=O)N=C1N (stereo not shown) | 36.1 |
| CCC1CCCCN1C(=S)NCc1ccccc1 (stereo not shown) | -1.29 |
| CCCCn1c2ccc(F)cc2c2nnc(NN)nc21 | -44.9 |
| Cc1cccn2c(=O)c3cc(C(=O)NC4CCCCC4)c(=N)n(CCN4CCOCC4)c3nc12 | -87 |
| CCCCSc1nc(C)cc(NC(=S)Nc2ccc(OC)cc2)n1 | -25.4 |
| CCCCN(CC)C(=S)Nc1ccc2nc(N3CCN(C)CC3)cc(C)c2c1 | -56.3 |

| SMILES | hERG current change (%, negative = inhibition) at 10uM [%] |
| --- | --- |
| O=C(NCCc1c[nH]c2ccccc12)C1CCN(S(=O)(=O)c2ccccc2)CC1 | -17.1 |
| CNC(=O)c1c(NC(=O)c2ccco2)sc(C)c1C | 1.42 |
| Cc1ccc(S(=O)(=O)N(CC(=O)O)Cc2ccccc2F)cc1 | 3.18 |
| CC(NC(=O)/C=C/c1ccco1)c1nc2ccccc2n1Cc1c(Cl)cccc1Cl (stereo not shown) | -11 |
| CCOc1ccccc1N(C)S(=O)(=O)c1ccc2c(c1)CC(C)N2C(=O)C1CC1 (stereo not shown) | 9.49 |
| CCCCCc1nnc(NC(=O)C2CCCO2)s1 (stereo not shown) | -1.64 |
| CCOc1cccc(SCc2noc(C(=O)NCC3CCCO3)c2C(=O)O)c1 (stereo not shown) | 32.2 |
| CN(C)CCNc1nc2c(c(=O)[nH]c(=O)n2C)n1CC(O)COc1ccc(Cl)cc1Cl (stereo not shown) | -55 |
| Cc1ccc2oc(-c3ccccc3)nc2c1 | 11.3 |
| Cc1cccc(Nc2cc(C)nc3ccccc23)c1.Cl | -65.4 |
| O=C(Cn1cnc2c(nnn2Cc2ccccc2F)c1=O)N1CCN(c2ccccc2)CC1 | -31.2 |
| CCC1Oc2ccc(C)cc2N(CC(=O)NCCCN2CCCC2)C1=O (stereo not shown) | -34.7 |
| O=C1C(NS(=O)(=O)c2ccc(Cl)cc2)=C(N2CCCCC2)C(=O)c2ccccc21 | -13.3 |
| O=C(NCCCNc1ccc([N+](=O)[O-])cc1Cl)c1ccccc1F | -4.03 |
| CCOc1ccc(C(=O)CC(=O)C(=O)NCCc2ccc(OC)c(OC)c2)cc1 | -10 |
| COc1ccc(N(CC(=O)Nc2ccc(F)c(F)c2)S(=O)(=O)c2c(C)n[nH]c2C)cc1 | 18.5 |
| COc1ccc2cc(CN(Cc3cccnc3)Cc3nnnn3Cc3ccccc3)c(=O)[nH]c2c1 | -74.4 |
| O=C(c1ccccc1)c1ccc(C(=O)N2CCN(c3ccccc3Cl)CC2)cc1 | -13.3 |
| CCCCC(=O)OCC(=O)Nc1ccc(OC(F)F)cc1 | -21.2 |
| S=C(NCCc1ccccc1)N1CCN(C23CC4CC(CC(C4)C2)C3)CC1 | -75.2 |
| O=C(C1CC(=O)N(c2ccc(F)cc2)C1)N1CCCCC1 (stereo not shown) | -0.378 |
| Cc1ccc2[nH]c3c(Cl)ncnc3c2c1 | 5.18 |
| Cc1ccc(-c2cc(-c3ccc(C)cc3)[n+](-c3ccc(C(=O)[O-])cc3)c(-c3ccc(C)cc3)c2)cc1 | -26.8 |
| CCOC(=O)C1(CCc2ccccc2)CCN(Cc2ccco2)CC1 | -76.5 |

| SMILES | hERG current change (%, negative = inhibition) at 10uM [%] |
| --- | --- |
| CCOC(=O)c1oc2cccc(O)c2c1C | -7.22 |
| CC(C)(C)N=Cc1cc(-c2ccccc2)sc1O | -17.2 |
| CCOc1ccccc1CNC(=O)CCNS(=O)(=O)c1ccc2[nH]c(=O)oc2c1 | -2.89 |
| CC1CN(Cc2cn(C)nc2-c2ccc(Oc3ccccc3)cc2)CCN1C (stereo not shown) | -57.2 |
| O=C(NC(=S)N(Cc1ccccc1)Cc1ccccc1)c1ccccc1F | 18.5 |
| O=C(O)Cc1cn(Cc2cccc(Cl)c2)c2ccccc12 | 12.6 |
| Cn1c(=O)n(C)c2cc(S(=O)(=O)O)ccc21 | 4.49 |
| COc1ccc(OC)c(CCNC(=O)C(C)n2nc(C)c3c(C)n(-c4ccc(C)cc4)nc3c2=O)c1 (stereo not shown) | -53.2 |
| COC(=O)CSc1nnc(CNS(=O)(=O)c2ccc(C)cc2)n1C | 1.97 |
| COc1ccc(C(CNC(=O)c2ccccc2C)N2CCCC2)cc1 (stereo not shown) | -16.2 |
| Br.O=C(CN1C2=NCCCN2c2ccccc21)c1ccc(Br)s1 | -67.2 |
| COc1ccc(CNCC(O)COc2ccc(C(C)(C)c3ccccc3)cc2)cc1.O=C(O)C(=O)O (stereo not shown) | -12.3 |
| O=c1c2cc(NC(=S)NC3CCCCC3)ccc2nc2n1CCCCC2 | -70.2 |
| Cc1ccc(CS(=O)Cc2ccc(C(=O)N3CCN(c4ccc(F)cc4)CC3)o2)cc1 (stereo not shown) | -52.9 |
| CC(=O)N1CCCN(Cc2cn(-c3cc(C)ccc3C)nc2-c2ccccc2)CC1 | -30.3 |
| O=C(CNC(=O)c1ccc(Br)o1)NNC(=O)c1ccc(Br)cc1 | -35.6 |
| CN1CCN(S(=O)(=O)c2ccc(Cl)c3ccccc23)CC1 | -1.62 |
| Cn1cc(CN2CCC(n3nccc3NC(=O)Cc3ccccc3)CC2)cn1 | -41.8 |
| CCCCC[C@H]1CN(Cc2ccccc2)C(=O)[C@@H]1CC(=O)NCc1ccccc1 | -65.8 |
| COc1ccc(/C=C(\NC(=O)c2ccccc2)C(=O)N2CCN(C)CC2)cc1OC | 20 |
| Cc1ccc(S(=O)(=O)N(CC(=O)NCc2ccncc2)C2CCCCC2)cc1 | -63 |
| Br.COC(=O)CN1C(C)=Nc2ccc(Br)cc2C1c1ccccc1 (stereo not shown) | -49.1 |

Source: publication PMC4336329 (PLoS ONE, 2015)
